Data reported in PubChem BioAssay (NCI).
This is part of a sample that, as a whole, favours compounds with a hit. Of some 79,000 tested, about 15% had one in any assay. Unmarked numbers belong to inactive results. Cut-off read from the data, not from the text of the source: active = growth inhibition above about 70%; inactive = the rest.

assay: NCI Yeast Anticancer Drug Screen. Data for the bub3 strain (AID 167); details: S. cerevisiae bub3 mutant strain, at 50.0 µM, active compounds read high
Procedure, shortened: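 In this screen, a yeast mutant lacking normal mitotic checkpoint function is challenged with compound. Relative growth versus vehicle gives the inhibition value.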

Row | Structure (SMILES) | growth inhibition
1 | Oc1ccc(-c2nc(-c3ccccc3)c(-c3ccccc3)[nH]2)cc1 | -8.3%
2 | O=C1c2ccccc2C(=O)N1CC1CO1 (stereo not given) | 3.4%
3 | C[N+]1(C)C/C(=C\c2ccc(O)cc2)C(=O)/C(=C/c2ccc(O)cc2)C1 | -9.75%
4 | O=C(O)C(CCl)c1ccccc1 (stereo not given) | 9.85%
5 | O=C(c1ccccc1)c1c(-c2ccccc2)sc2nc3ccccc3nc12 | 2.65%
6 | CC(C(=O)c1ccccc1)N(C)c1ccccc1 (stereo not given) | -26%
7 | COc1cc(NCCNCC(C)(C)C)c2ncccc2c1 | 33.5%
8 | NC(Cc1ccc(S(=O)(=O)O)cc1)C(=O)NC(CCCCNC(=O)NCCCCC(NC(=O)C(N)Cc1ccc(S(=O)(=O)O)cc1)C(=O)NC(Cc1ccc(S(=O)(=O)O)cc1)C(=O)O)C(=O)NC(Cc1ccc(S(=O)(=O)O)cc1)C(=O)O (stereo not given) | 22.6%
9 | O=C1C=C(c2ccccc2)C(O)(c2ccccc2)/C1=C/C=C/c1ccccc1 (stereo not given) | -5.2%
10 | COc1ccc2[nH]c3c4c(c(C)cc3c2c1)OC(C)(C)C=C4 | -16.6%
11 | CN1c2cccc3cccc(c23)NC12CCCCC2 | 14.2%
12 | CSC1=Nc2cc3c(cc2C(=O)N2C[C@H](O)CC12)OCO3 (stereo not given in full) | -10.8%
13 | CC(C)(CCN(CC(=O)O)CC(=O)O)[N+](=O)[O-] | 6.05%
14 | NC(CC(=O)Nc1ccc(Cl)cc1)=Nc1ccccc1 | -14.4%
15 | COc1ccc2c(c1)C(O)C(NCc1ccccc1)C2 (stereo not given) | 8.5%
16 | O=[N+]([O-])CC1=CCCCC1 | -5.05%
17 | COC(=O)C(CC12CC3CC(CC(C3)C1)C2)NC(=O)C(N)CC(=O)O (stereo not given) | 14.7%
18 | O=C1C(n2ccc(=O)[nH]c2=O)CCN1CCCl (stereo not given) | 14.1%
19 | CC(=O)Nc1ccc(S(=O)(=O)Oc2noc3ccc(Br)cc23)cc1 | -3.95%
20 | Cc1ccc(CCS(=O)(=O)N=[N+]=[N-])cc1 | -20%

Row | Structure (SMILES) | growth inhibition
21 | Cc1ccccc1S(=O)(=O)Nn1cnc2ccc(S(=O)(=O)Nc3ccc(Cl)cc3)cc2c1=O | 23.9%
22 | COc1cc(C2c3cc4c(cc3OC3(OC)COC(=O)C23)OCO4)cc(OC)c1OC (stereo not given) | -21.1%
23 | CC1CN=C(N(C(=O)Nc2ccc(Cl)c(Cl)c2)c2ccccc2)S1 (stereo not given) | -2.55%
24 | CC(=O)c1ccco1 | 1.25%
25 | C/C(CC1CCCCC1)=N\NC(N)=O | -10.9%
26 | O=C(N/N=C\c1cccc2c([N+](=O)[O-])cccc12)Nc1ccccc1 | -16.6%
27 | COc1cc(OC)c(NC(N)=O)cc1Cl | 5.75%
28 | NC(=O)CCCC(C(N)=O)(c1ccccc1)c1ccccc1 | -7.15%
29 | Cn1cnc([N+](=O)[O-])c1Sc1nccn1-c1ccccc1 | 0.75%
30 | O=[N+]([O-])c1cnc(/C=[N+](\[O-])C2CCCCC2)n1CCO | 16.6%
31 | O=C(O)CCCCCC1=CCCCC1 | 24.6%
32 | CC(C)(C)c1cc(C2OC(N)=C(O)C2=O)cc(C(C)(C)C)c1O (stereo not given) | 5.4%
33 | CCN(CC)Cc1cc(N)cc(N=Nc2ccc3c(c2)c2ccccc2n3CC)c1O | -3.4%
34 | O=C(CCCC(=O)Nc1cccc([N+](=O)[O-])c1)CC(=O)c1ccc([N+](=O)[O-])cc1 | -14.6%
35 | Cc1ccc(S(=O)(=O)CCC(=O)c2ccccc2)cc1 | 3.25%
36 | CC(C)(O)C(Cc1ccccc1)c1ccccc1 (stereo not given) | -23.6%
37 | CC(=O)OC(C)CCl (stereo not given) | -17.7%
38 | NCCCCCS(=O)(=O)O | -0.65%
39 | CC1=NNC(=O)CC1C(O)c1ccccc1 (stereo not given) | -8.45%
40 | Cc1ccc(S(=O)(=O)Nc2ccc(S(C)(=O)=O)cc2)cc1 | 3.85%

assay: NCI Yeast Anticancer Drug Screen. Data for the mlh1 rad18 strain (AID 175); details: S. cerevisiae mlh1 rad18 strain growth inhibition; at 50.0 µM; active compounds read high
Procedure, shortened: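 Growth inhibition of the yeast strain was measured after compound exposure and expressed relative to vehicle-treated controls. The strain carries defined defects in DNA damage repair.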

Row | Structure (SMILES) | growth inhibition
41 | Oc1ccc(-c2nc(-c3ccccc3)c(-c3ccccc3)[nH]2)cc1 | 4.05%
42 | O=C1c2ccccc2C(=O)N1CC1CO1 (stereo not given) | 27.3%
43 | C[N+]1(C)C/C(=C\c2ccc(O)cc2)C(=O)/C(=C/c2ccc(O)cc2)C1 | -14.2%
44 | O=C(O)C(CCl)c1ccccc1 (stereo not given) | 2.25%
45 | O=C(c1ccccc1)c1c(-c2ccccc2)sc2nc3ccccc3nc12 | 11.2%
46 | CC(C(=O)c1ccccc1)N(C)c1ccccc1 (stereo not given) | -1.65%
47 | COc1cc(NCCNCC(C)(C)C)c2ncccc2c1 | 0.5%
48 | NC(Cc1ccc(S(=O)(=O)O)cc1)C(=O)NC(CCCCNC(=O)NCCCCC(NC(=O)C(N)Cc1ccc(S(=O)(=O)O)cc1)C(=O)NC(Cc1ccc(S(=O)(=O)O)cc1)C(=O)O)C(=O)NC(Cc1ccc(S(=O)(=O)O)cc1)C(=O)O (stereo not given) | 14.2%
49 | O=C1C=C(c2ccccc2)C(O)(c2ccccc2)/C1=C/C=C/c1ccccc1 (stereo not given) | -8.35%
50 | COc1ccc2[nH]c3c4c(c(C)cc3c2c1)OC(C)(C)C=C4 | -6.15%
51 | CN1c2cccc3cccc(c23)NC12CCCCC2 | -10.8%
52 | CSC1=Nc2cc3c(cc2C(=O)N2C[C@H](O)CC12)OCO3 (stereo not given in full) | -6.3%
53 | CC(C)(CCN(CC(=O)O)CC(=O)O)[N+](=O)[O-] | -21.5%
54 | NC(CC(=O)Nc1ccc(Cl)cc1)=Nc1ccccc1 | -18.9%
55 | COc1ccc2c(c1)C(O)C(NCc1ccccc1)C2 (stereo not given) | -8.55%
56 | O=[N+]([O-])CC1=CCCCC1 | 16.6%
57 | COC(=O)C(CC12CC3CC(CC(C3)C1)C2)NC(=O)C(N)CC(=O)O (stereo not given) | -24.4%
58 | O=C1C(n2ccc(=O)[nH]c2=O)CCN1CCCl (stereo not given) | 12.5%
59 | CC(=O)Nc1ccc(S(=O)(=O)Oc2noc3ccc(Br)cc23)cc1 | 2.4%
60 | Cc1ccc(CCS(=O)(=O)N=[N+]=[N-])cc1 | -3.4%

Row | Structure (SMILES) | growth inhibition
61 | Cc1ccccc1S(=O)(=O)Nn1cnc2ccc(S(=O)(=O)Nc3ccc(Cl)cc3)cc2c1=O | 30.1%
62 | COc1cc(C2c3cc4c(cc3OC3(OC)COC(=O)C23)OCO4)cc(OC)c1OC (stereo not given) | -21.4%
63 | CC1CN=C(N(C(=O)Nc2ccc(Cl)c(Cl)c2)c2ccccc2)S1 (stereo not given) | -3.3%
64 | CC(=O)c1ccco1 | 13.1%
65 | C/C(CC1CCCCC1)=N\NC(N)=O | -27.1%
66 | O=C(N/N=C\c1cccc2c([N+](=O)[O-])cccc12)Nc1ccccc1 | -31.6%
67 | COc1cc(OC)c(NC(N)=O)cc1Cl | -15.8%
68 | NC(=O)CCCC(C(N)=O)(c1ccccc1)c1ccccc1 | -3.9%
69 | Cn1cnc([N+](=O)[O-])c1Sc1nccn1-c1ccccc1 | -2.85%
70 | O=[N+]([O-])c1cnc(/C=[N+](\[O-])C2CCCCC2)n1CCO | 9.8%
71 | O=C(O)CCCCCC1=CCCCC1 | 23.5%
72 | CC(C)(C)c1cc(C2OC(N)=C(O)C2=O)cc(C(C)(C)C)c1O (stereo not given) | 32.2%
73 | CCN(CC)Cc1cc(N)cc(N=Nc2ccc3c(c2)c2ccccc2n3CC)c1O | 17.9%
74 | O=C(CCCC(=O)Nc1cccc([N+](=O)[O-])c1)CC(=O)c1ccc([N+](=O)[O-])cc1 | 8%
75 | Cc1ccc(S(=O)(=O)CCC(=O)c2ccccc2)cc1 | 14.6%
76 | CC(C)(O)C(Cc1ccccc1)c1ccccc1 (stereo not given) | 0.8%
77 | CC(=O)OC(C)CCl (stereo not given) | -14.2%
78 | NCCCCCS(=O)(=O)O | 8.65%
79 | CC1=NNC(=O)CC1C(O)c1ccccc1 (stereo not given) | -11.4%
80 | Cc1ccc(S(=O)(=O)Nc2ccc(S(C)(=O)=O)cc2)cc1 | 3.3%
